# Source: PubChem BioAssay
# Sampled rows, rich in hits. Any-hit rate of the full collection: about 19%.
# CHX counter – counter-screen for Shiga toxin inhibitors: cycloheximide protein synthesis inhibition; cell reporter, cycloheximide protein synthesis inhibition counterscreen; max response, %; 12% of 300,000 active; in the data active = max response mostly above about 13%, no sharp cut-off; inactive = mostly below about 14%; note: read at 38.3 µM for the half of the compounds with a filed dose; 0% is about no effect
# Pf growth 96h – P. falciparum growth inhibition at 96 hour, primary screen for plastid delayed-death inhibitors; AID 504834; 6.9% of 320,000 active; Potency, µM (doses to about 28.7 µM), for inactives: at the highest dose activity change, negative = inhibition, actives largely listed as inhibitors; P. falciparum luciferase reporter growth, 96 h; note: potency is the fitted concentration of half-maximal effect; % is set by controls: 0 for no effect and ±100 for the full control effect
#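 Luminescence readout: decreased luciferase signal marks inhibited growth of reporter-expressing P. falciparum in infected red cells (2% hematocrit, 0.05% parasitemia final), exposed to compound two generations (96 h, 37 C, 5% CO2).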
# LASV entry inh – Lassa virus entry inhibition | Potency, µM (highest dose often 37.9 µM), inactives show top-dose activity change, negative = inhibition, most hits filed as inhibitors | Lassa virus pseudotype entry inhibition, cell reporter | 1.2% of 300,000 active | AID 540256; calls by dose curve; tested in HEK293 cells; note: potency is the fitted concentration of half-maximal effect; % is set by controls: 0 for no effect and ±100 for the full control effect; nearly all actives have a fitted effect of over 50% in size
# Pf growth 48h – inhibits P. falciparum growth in the first generation, 48 h; P. falciparum luciferase growth in erythrocytes, 48 h; Potency, µM (highest dose often 28.7 µM), for inactives: top-dose activity change, negative = inhibition, hits mostly inhibitors; 5.9% of 310,000 active; AID 504832; note: potency is the fitted concentration of half-maximal effect; % is set by controls: 0 for no effect and ±100 for the full control effect
#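 Erythrocytes infected with P. falciparum carrying an integrated firefly luciferase reporter (2% hematocrit, 0.1% parasitemia final) were exposed to compounds in RPMI 1640 with 0.5% Albumax at 37 C, 5% CO2. Growth inhibition was scored as reduced luminescence.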
# Shiga inhibitor – blocks Shiga toxin action in Vero cells; Vero cells, Shiga toxin protein synthesis inhibition reporter; inhibition, % at 38.7 µM; 9.2% of 290,000 active; in the data active = inhibition mostly above about 28%, no sharp cut-off; inactive = mostly below about 43%; note: 0% is about no effect
# MARV entry inh – inhibitors of Marburg virus binding or cell entry; Marburg virus pseudotyped entry inhibition, cell reporter; Potency, µM (series often up to 37.8 µM), for inactives: at the highest dose activity change, negative = inhibition, actives largely listed as inhibitors; 1.8% of 300,000 active; calls by dose curve; tested in HEK293 cells; note: potency is the fitted concentration of half-maximal effect; % is set by controls: 0 for no effect and ±100 for the full control effect
# * hit, by the source's call; i = inactive; ? = inconclusive; nt = no result given; [ ] = dose if it differs, or a comment. Unless noted, calls come from the whole dose curve; as a rule, active = well fitted inhibition curve with a large enough effect; inconclusive = small, poorly fitted or top-dose-only effect, or another doubt; inactive = no such curve, though single readings can be large or run the other way.
SMILES,CHX counter,Pf growth 96h,LASV entry inh,Pf growth 48h,Shiga inhibitor,MARV entry inh
CCOc1cc2c(cc1OCC)-n1cccc1C(c1ccc(OC)cc1)NC2 (stereo not drawn),-5,?,?,?,-8,?
Cc1ccccc1C(=O)N1CCN(CCc2ccccn2)CC1,nt,nt,3%[46.1 µM],nt,nt,5%[46.1 µM]
COc1cc(CN2CCN(C(C)C)C(CCO)C2)ccc1OCc1ccccc1 (stereo not drawn),30*,7%,nt,-12%,70*,nt
CCN1CCN(Cc2nc3cc(NC(=O)COc4ccc([N+](=O)[O-])cc4)ccc3n2C)CC1,-3,?,nt,?,13,nt
N#Cc1ccc(-c2csc(N3CCC(C(N)=O)CC3)n2)cc1,nt,4%,nt,-24%,nt,nt
Cc1cc(C2=NNC(=NCCc3ccccc3)SC2)c(C)n1CC1CCCO1 (stereo not drawn),46*,?,-4%,?,194*,?
Cc1ccc([N+](=O)[O-])cc1NC(=O)C1CCN(S(C)(=O)=O)CC1,-2,15%,15%,58%,11,3%
CCOC(=O)C(C)n1nc(/C=C/c2ccccc2)ccc1=O (stereo not drawn),-1,?,9%,?,-5,?
CCCCOC(=O)c1ccc(NC(=O)C(CCS(C)(=O)=O)NC(C)=O)cc1 (stereo not drawn),-3,5.2µM*,-5%,56%,-9,?
C(=N\N1CCOCC1)/c1ccsc1,4,-6%,nt,4%,2,nt
O=C(CN1C(=O)COc2ccccc21)NCCCN1CCCCC1,-1,1µM*,nt,-2%,-2,nt
Brc1ccc(Cn2c(-c3cncs3)nc3ccccc32)cc1,33*,-95%,?,?,94*,?
Cc1cc(C)c(S(=O)(=O)N2CCN(S(=O)(=O)N3CCOCC3)CC2)c(C)c1,-4,2.3µM*,1%,-5%,-2,-29%[46.1 µM]
COc1cc(C2C(C(=O)c3cccs3)=C(O)C(=O)N2c2cc(C)on2)ccc1O (stereo not drawn),-3,0%,18%,22%,15,11%[46.1 µM]
COc1ccc(NC(=O)N2CCCC2C(=O)Nc2cccc(C)c2C)cc1 (stereo not drawn),-4,?,5%,21%,-20,-3%[46.1 µM]
CC(=O)c1sc(NC(=O)C2CCN(C(=O)c3ccccc3C)CC2)nc1-c1ccccc1,nt,-9%,-7%,?,nt,?
O=S1(=O)C=C(Sc2nc3ccccc3s2)c2ccccc21,77*,nt,?,8.3µM*,76*,3.7µM*
O=S(=O)(N1CCCCC1)N1CCN(c2ccc(F)cc2)CC1,1,55%,-29%,2%,-7,2%
COc1ccc([N+](=O)[O-])cc1NC(=O)Cc1ccc(Cl)cc1,-2,10µM*,-19%,-12%,-11,?
Cc1cccc(NC(=O)CSc2nc3[nH]ncc3c(=O)[nH]2)c1C,-2,1%,10%,-15%,-12,-1%
CCC(=NCc1ccccc1)C1=C(O)C(C(=O)OC)C(C)(C)CC1=O (stereo not drawn),2,12µM*,4%,7%,-8,-19%
Cc1ccsc1/C=N/Nc1ccc(C(=O)O)cc1,-3,0%,nt,25%,4,nt
CSc1ncccc1C(=O)Nc1cccc(S(=O)(=O)N(C)c2ccccc2)c1,nt,?,nt,9.3µM*,nt,nt
COCCNC(=O)c1c(-c2ccccc2)c(-c2ccccc2)nn(C)c1=O,nt,nt,20%[46.1 µM],nt,nt,1%[46.1 µM]
CN(C)c1ccc(NC(=O)Cn2cc3c(n2)CCCC3)cc1,56*,?,nt,?,72*,nt
Cc1c(NC(=O)OCCNC(=O)COc2c(Cl)cccc2Cl)sc(=S)n1C,4,9.3µM*,-1%,?,-5,10%
COc1ccc(-c2nnc3n2CCCCC3)cc1OC,-6,23%,7%,24%,-4,-3%[46.1 µM]
COc1ccc(N2CCN(C(=O)CSc3nnc4c(C)cc5cc(C)ccc5n34)CC2)cc1,-4,53%,0%,-9%,35,18%
N=c1n(CC(=O)c2ccc([N+](=O)[O-])cc2)c2ccccc2n1Cc1ccccc1,0,?,?,8.3µM*,16,?
Cc1nn(C(C)C(=O)NCCCN2CCCCC2C)c(=O)c2c1sc1ccccc12 (stereo not drawn),-7,23%,nt,-15%,-3,nt
